Reference: paper PMC7862700, “An all-to-all approach to the identification of sequence-specific readers for epigenetic DNA modifications on cytosine”

Key:
Experiment in all cases: DAPPL (digital affinity profiling via proximity ligation, sequencing); 10 mM Tris-HCl pH 7.5, 50 mM NaCl, 1 mM DTT, 4% glycerol, room temperature, 30 min; GST-TFs on glutathione beads, 16-mer random dsDNA library, 0.1% formaldehyde crosslink after washing; high values mean tight binding
FEV = target: T1, FEV (Homo sapiens, UniProt Q99581 1-238); conditions: protein: recombinant; tags: N-terminal GST; dsDNA, one strand shown
T1 sequence: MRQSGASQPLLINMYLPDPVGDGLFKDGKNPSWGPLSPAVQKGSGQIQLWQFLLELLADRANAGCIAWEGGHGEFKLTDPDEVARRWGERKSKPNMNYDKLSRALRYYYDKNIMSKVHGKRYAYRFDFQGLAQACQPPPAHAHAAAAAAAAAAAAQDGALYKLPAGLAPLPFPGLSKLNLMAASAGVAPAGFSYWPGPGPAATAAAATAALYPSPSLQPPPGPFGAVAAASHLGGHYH
Summary of the method: (§1)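 Pools of DNA-barcoded human transcription factors, expressed in yeast as GST fusions on glutathione beads and combined with a tag-only sample, were incubated with 200 nmole of a 16-mer random double-stranded DNA library. Incubation took 30 min at room temperature in Tris/NaCl/DTT/glycerol buffer and was followed by washing, 0.1% formaldehyde crosslinking, proximity ligation (BsaI/T4 ligase, 1 h, 37 °C), PCR amplification and sequencing on an Illumina NextSeq500. Binding signal is the ratio of a hexamer's read frequency for a factor to its frequency for the tag-only sample.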

ETV5 = ETV5 (Homo sapiens, UniProt P41161 1-510); conditions: protein: recombinant; tags: N-terminal GST; dsDNA, one strand shown
Summary of the method: as §1

HSF1 = HSF1 (Homo sapiens, UniProt Q00613 1-529); conditions: protein: recombinant; tags: N-terminal GST; chain copies: 3; dsDNA, one strand shown
Summary of the method: as §1

SPIC = target: T2, SPIC (Homo sapiens, UniProt Q8N5J4 1-248); conditions: protein: recombinant; tags: N-terminal GST; dsDNA, one strand shown
T2 sequence: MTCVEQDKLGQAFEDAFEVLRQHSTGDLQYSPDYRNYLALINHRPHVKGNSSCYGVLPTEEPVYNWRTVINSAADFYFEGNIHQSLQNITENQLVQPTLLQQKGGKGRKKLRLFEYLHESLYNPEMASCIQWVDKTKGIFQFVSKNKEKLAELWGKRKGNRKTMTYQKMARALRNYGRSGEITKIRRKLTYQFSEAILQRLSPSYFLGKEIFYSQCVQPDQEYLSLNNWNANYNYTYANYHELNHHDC
Summary of the method: as §1

ELF4 = ELF4 (Homo sapiens, UniProt Q99607 1-663); conditions: protein: recombinant; tags: N-terminal GST; dsDNA, one strand shown
Summary of the method: as §1

ELK4 = target: T3, ELK4 (Homo sapiens, UniProt P28324-2 1-405); conditions: protein: recombinant; tags: N-terminal GST; dsDNA, one strand shown
T3 sequence: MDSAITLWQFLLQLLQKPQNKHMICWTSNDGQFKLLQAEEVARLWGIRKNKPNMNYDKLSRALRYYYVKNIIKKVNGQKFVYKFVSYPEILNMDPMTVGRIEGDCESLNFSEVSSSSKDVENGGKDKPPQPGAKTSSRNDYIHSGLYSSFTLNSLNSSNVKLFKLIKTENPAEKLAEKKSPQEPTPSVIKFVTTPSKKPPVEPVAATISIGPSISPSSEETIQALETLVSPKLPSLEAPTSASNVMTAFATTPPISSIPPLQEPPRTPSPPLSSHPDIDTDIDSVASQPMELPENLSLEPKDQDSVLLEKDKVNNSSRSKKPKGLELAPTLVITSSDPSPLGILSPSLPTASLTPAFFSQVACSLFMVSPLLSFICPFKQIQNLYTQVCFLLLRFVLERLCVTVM
Summary of the method: as §1

ETV2 = target: T4, ETV2 (Homo sapiens, UniProt O00321 1-342); conditions: protein: recombinant; tags: N-terminal GST; dsDNA, one strand shown
T4 sequence: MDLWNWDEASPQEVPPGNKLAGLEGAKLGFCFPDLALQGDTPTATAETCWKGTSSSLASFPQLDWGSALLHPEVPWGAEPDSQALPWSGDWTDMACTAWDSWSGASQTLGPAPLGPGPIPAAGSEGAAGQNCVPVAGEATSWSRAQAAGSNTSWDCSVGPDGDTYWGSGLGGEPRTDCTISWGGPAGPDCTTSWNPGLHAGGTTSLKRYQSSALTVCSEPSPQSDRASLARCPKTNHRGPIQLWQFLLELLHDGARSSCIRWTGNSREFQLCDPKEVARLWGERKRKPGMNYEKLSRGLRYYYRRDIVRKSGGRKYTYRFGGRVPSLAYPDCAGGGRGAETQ
Summary of the method: as §1

ELF3 = target: T5, ELF3 (Homo sapiens, UniProt P78545 1-371); conditions: protein: recombinant; tags: N-terminal GST; dsDNA, one strand shown
T5 sequence: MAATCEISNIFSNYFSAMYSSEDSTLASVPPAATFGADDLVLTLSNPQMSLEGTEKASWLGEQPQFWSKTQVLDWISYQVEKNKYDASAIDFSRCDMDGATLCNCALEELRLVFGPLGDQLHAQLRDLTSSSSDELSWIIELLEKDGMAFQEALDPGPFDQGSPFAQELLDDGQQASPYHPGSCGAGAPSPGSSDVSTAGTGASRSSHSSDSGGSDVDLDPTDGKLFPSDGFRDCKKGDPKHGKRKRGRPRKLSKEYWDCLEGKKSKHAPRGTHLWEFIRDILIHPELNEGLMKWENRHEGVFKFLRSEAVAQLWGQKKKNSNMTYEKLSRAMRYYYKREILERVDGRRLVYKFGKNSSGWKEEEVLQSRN
Summary of the method: as §1

CRX = CRX (Homo sapiens, UniProt O43186 1-299); conditions: protein: recombinant; tags: N-terminal GST; dsDNA, one strand shown
Summary of the method: as §1

ETV1 = ETV1 (Homo sapiens, UniProt P50549 1-477); conditions: protein: recombinant; tags: N-terminal GST; dsDNA, one strand shown
Summary of the method: as §1

HSF1, sequence (Q00613 whole entry): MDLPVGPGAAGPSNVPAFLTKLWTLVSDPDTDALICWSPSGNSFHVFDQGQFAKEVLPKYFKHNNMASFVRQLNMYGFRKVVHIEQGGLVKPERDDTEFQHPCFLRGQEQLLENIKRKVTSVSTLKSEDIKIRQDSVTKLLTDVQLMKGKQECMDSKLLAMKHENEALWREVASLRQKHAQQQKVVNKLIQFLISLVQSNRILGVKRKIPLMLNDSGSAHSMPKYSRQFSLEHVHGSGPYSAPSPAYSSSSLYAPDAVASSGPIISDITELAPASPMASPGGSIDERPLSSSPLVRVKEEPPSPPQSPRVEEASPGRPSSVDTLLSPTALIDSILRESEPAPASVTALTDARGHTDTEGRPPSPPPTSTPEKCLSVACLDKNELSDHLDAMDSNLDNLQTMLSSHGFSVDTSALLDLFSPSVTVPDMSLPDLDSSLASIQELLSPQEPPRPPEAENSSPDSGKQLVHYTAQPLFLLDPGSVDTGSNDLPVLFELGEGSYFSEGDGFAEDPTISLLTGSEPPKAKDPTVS
ETV5, sequence (P41161 whole entry): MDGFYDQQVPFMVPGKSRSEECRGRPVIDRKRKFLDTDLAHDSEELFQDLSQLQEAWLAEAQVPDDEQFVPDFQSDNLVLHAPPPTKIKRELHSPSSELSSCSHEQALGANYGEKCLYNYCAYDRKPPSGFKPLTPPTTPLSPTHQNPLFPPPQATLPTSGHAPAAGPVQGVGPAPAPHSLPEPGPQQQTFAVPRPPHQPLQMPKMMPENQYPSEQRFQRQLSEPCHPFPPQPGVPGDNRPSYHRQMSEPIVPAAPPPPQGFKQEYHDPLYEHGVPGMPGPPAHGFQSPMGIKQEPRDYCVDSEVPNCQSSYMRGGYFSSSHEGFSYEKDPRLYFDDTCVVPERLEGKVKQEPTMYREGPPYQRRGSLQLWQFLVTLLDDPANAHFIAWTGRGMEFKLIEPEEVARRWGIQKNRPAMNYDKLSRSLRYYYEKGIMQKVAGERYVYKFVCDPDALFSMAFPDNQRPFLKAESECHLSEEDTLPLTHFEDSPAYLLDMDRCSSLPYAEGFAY
CRX, sequence (O43186 whole entry): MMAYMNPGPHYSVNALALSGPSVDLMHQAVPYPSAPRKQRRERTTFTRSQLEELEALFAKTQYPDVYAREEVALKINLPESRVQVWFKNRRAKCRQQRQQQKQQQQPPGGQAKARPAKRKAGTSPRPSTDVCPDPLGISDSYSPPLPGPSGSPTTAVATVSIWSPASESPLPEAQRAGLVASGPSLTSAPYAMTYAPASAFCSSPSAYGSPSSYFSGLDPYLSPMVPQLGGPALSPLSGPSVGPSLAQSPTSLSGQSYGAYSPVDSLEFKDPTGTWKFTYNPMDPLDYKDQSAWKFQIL
ELF4, sequence (Q99607 whole entry): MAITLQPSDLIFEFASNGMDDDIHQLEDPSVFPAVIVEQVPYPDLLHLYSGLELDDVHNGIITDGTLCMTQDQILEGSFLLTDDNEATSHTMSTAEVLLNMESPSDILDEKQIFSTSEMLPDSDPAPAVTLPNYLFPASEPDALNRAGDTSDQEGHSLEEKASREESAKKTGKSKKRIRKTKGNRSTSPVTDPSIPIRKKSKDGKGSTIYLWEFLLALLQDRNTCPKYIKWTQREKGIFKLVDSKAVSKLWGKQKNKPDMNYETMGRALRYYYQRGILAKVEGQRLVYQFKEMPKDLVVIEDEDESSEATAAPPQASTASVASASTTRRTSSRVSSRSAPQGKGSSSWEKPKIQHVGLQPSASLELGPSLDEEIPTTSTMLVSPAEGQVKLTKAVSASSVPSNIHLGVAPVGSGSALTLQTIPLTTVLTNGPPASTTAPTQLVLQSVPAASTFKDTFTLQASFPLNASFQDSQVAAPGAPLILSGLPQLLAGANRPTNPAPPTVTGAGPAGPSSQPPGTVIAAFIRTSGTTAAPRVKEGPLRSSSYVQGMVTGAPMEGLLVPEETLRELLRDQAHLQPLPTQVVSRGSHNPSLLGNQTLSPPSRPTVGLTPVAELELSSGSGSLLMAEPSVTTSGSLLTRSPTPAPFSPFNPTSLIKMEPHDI
ETV1, sequence (P50549 whole entry): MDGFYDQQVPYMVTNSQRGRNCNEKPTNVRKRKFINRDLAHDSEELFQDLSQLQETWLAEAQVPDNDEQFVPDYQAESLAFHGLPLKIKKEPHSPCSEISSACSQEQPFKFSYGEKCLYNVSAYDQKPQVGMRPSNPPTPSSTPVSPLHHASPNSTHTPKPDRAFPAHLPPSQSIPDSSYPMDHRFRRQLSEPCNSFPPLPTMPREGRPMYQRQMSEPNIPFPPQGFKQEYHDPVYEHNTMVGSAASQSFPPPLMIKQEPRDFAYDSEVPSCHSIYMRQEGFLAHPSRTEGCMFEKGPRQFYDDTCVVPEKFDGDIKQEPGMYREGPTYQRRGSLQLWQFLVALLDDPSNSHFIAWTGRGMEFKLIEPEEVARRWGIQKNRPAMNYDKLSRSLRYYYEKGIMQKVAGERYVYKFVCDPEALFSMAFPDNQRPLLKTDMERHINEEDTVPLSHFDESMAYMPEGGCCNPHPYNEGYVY

In the case of GCCTAC, the binding signal (FEV) is reported as 1.2 fold enrichment (6-mer frequency, TF over GST control), the binding signal (ETV5) is reported as 1.16 fold enrichment (6-mer frequency, TF over GST control) and the binding signal (HSF1) is reported as 1.01 fold enrichment (6-mer frequency, TF over GST control). The binding signal (SPIC) was 1.37 fold enrichment (6-mer frequency, TF over GST control), the binding signal (ELF4) was 1.26 fold enrichment (6-mer frequency, TF over GST control) and the binding signal (ELK4) was 1.38 fold enrichment (6-mer frequency, TF over GST control). For the same sequence, the binding signal (ETV2) was 1.16 fold enrichment (6-mer frequency, TF over GST control), the binding signal (ELF3) was 1.1 fold enrichment (6-mer frequency, TF over GST control) and the binding signal (CRX) was 1.12 fold enrichment (6-mer frequency, TF over GST control). For the same sequence, the binding signal (ETV1) was 1.2 fold enrichment (6-mer frequency, TF over GST control).
TTTAAA was tested, and the binding signal (FEV) was 1.25 fold enrichment (6-mer frequency, TF over GST control), the binding signal (ETV5) was 1.21 fold enrichment (6-mer frequency, TF over GST control) and the binding signal (HSF1) was 1.64 fold enrichment (6-mer frequency, TF over GST control). The binding signal (SPIC) was 1.02 fold enrichment (6-mer frequency, TF over GST control), the binding signal (ELF4) was 1.19 fold enrichment (6-mer frequency, TF over GST control) and the binding signal (ELK4) was 1.37 fold enrichment (6-mer frequency, TF over GST control). For the same sequence, the binding signal (ETV2) was 1.44 fold enrichment (6-mer frequency, TF over GST control), the binding signal (ELF3) was 1.28 fold enrichment (6-mer frequency, TF over GST control) and the binding signal (CRX) was 2.15 fold enrichment (6-mer frequency, TF over GST control). The binding signal (ETV1) was 1.2 fold enrichment (6-mer frequency, TF over GST control).
CCTGGA was tested, and the binding signal (FEV) was 1.27 fold enrichment (6-mer frequency, TF over GST control), the binding signal (ETV5) was 1.47 fold enrichment (6-mer frequency, TF over GST control) and the binding signal (HSF1) was 1.77 fold enrichment (6-mer frequency, TF over GST control). The binding signal (SPIC) was 1.42 fold enrichment (6-mer frequency, TF over GST control), the binding signal (ELF4) was 1.47 fold enrichment (6-mer frequency, TF over GST control) and the binding signal (ELK4) was 1.38 fold enrichment (6-mer frequency, TF over GST control). For the same sequence, the binding signal (ETV2) was 1.51 fold enrichment (6-mer frequency, TF over GST control), the binding signal (ELF3) was 1.12 fold enrichment (6-mer frequency, TF over GST control) and the binding signal (CRX) was 1.41 fold enrichment (6-mer frequency, TF over GST control). The binding signal (ETV1) was 1.41 fold enrichment (6-mer frequency, TF over GST control).
For ATCGAC, the binding signal (FEV) was 1.12 fold enrichment (6-mer frequency, TF over GST control), the binding signal (ETV5) was 1.25 fold enrichment (6-mer frequency, TF over GST control) and the binding signal (HSF1) was 1.16 fold enrichment (6-mer frequency, TF over GST control). For the same sequence, the binding signal (SPIC) was 1.13 fold enrichment (6-mer frequency, TF over GST control), the binding signal (ELF4) was 1.21 fold enrichment (6-mer frequency, TF over GST control) and the binding signal (ELK4) was 1.26 fold enrichment (6-mer frequency, TF over GST control). For the same sequence, the binding signal (ETV2) was 1.23 fold enrichment (6-mer frequency, TF over GST control), the binding signal (ELF3) was 1.14 fold enrichment (6-mer frequency, TF over GST control) and the binding signal (CRX) was 1.11 fold enrichment (6-mer frequency, TF over GST control). For the same sequence, the binding signal (ETV1) was 1.16 fold enrichment (6-mer frequency, TF over GST control).
For CCGATA, the binding signal (FEV) was 1.14 fold enrichment (6-mer frequency, TF over GST control), the binding signal (ETV5) was 1.15 fold enrichment (6-mer frequency, TF over GST control) and the binding signal (HSF1) was 1.16 fold enrichment (6-mer frequency, TF over GST control). The binding signal (SPIC) was 1.2 fold enrichment (6-mer frequency, TF over GST control), the binding signal (ELF4) was 1.2 fold enrichment (6-mer frequency, TF over GST control) and the binding signal (ELK4) was 1.08 fold enrichment (6-mer frequency, TF over GST control). For the same sequence, the binding signal (ETV2) was 1.25 fold enrichment (6-mer frequency, TF over GST control), the binding signal (ELF3) was 1.05 fold enrichment (6-mer frequency, TF over GST control) and the binding signal (CRX) was 1.27 fold enrichment (6-mer frequency, TF over GST control). The binding signal (ETV1) was 1.16 fold enrichment (6-mer frequency, TF over GST control).
For TTTGCC, the binding signal (FEV) was 1.26 fold enrichment (6-mer frequency, TF over GST control), the binding signal (ETV5) was 1.26 fold enrichment (6-mer frequency, TF over GST control) and the binding signal (HSF1) was 1.24 fold enrichment (6-mer frequency, TF over GST control). For the same sequence, the binding signal (SPIC) was 1.31 fold enrichment (6-mer frequency, TF over GST control), the binding signal (ELF4) was 1.29 fold enrichment (6-mer frequency, TF over GST control) and the binding signal (ELK4) was 1.37 fold enrichment (6-mer frequency, TF over GST control). The binding signal (ETV2) was 1.29 fold enrichment (6-mer frequency, TF over GST control), the binding signal (ELF3) was 1.47 fold enrichment (6-mer frequency, TF over GST control) and the binding signal (CRX) was 1.32 fold enrichment (6-mer frequency, TF over GST control). For the same sequence, the binding signal (ETV1) was 1.33 fold enrichment (6-mer frequency, TF over GST control).
In the case of AACTAG, the binding signal (FEV) is reported as 1.14 fold enrichment (6-mer frequency, TF over GST control), the binding signal (ETV5) is reported as 1.15 fold enrichment (6-mer frequency, TF over GST control) and the binding signal (HSF1) is reported as 1.37 fold enrichment (6-mer frequency, TF over GST control). The binding signal (SPIC) was 1.2 fold enrichment (6-mer frequency, TF over GST control), the binding signal (ELF4) was 1.19 fold enrichment (6-mer frequency, TF over GST control) and the binding signal (ELK4) was 1.02 fold enrichment (6-mer frequency, TF over GST control). The binding signal (ETV2) was 1.35 fold enrichment (6-mer frequency, TF over GST control), the binding signal (ELF3) was 1.1 fold enrichment (6-mer frequency, TF over GST control) and the binding signal (CRX) was 1.11 fold enrichment (6-mer frequency, TF over GST control). The binding signal (ETV1) was 1.15 fold enrichment (6-mer frequency, TF over GST control).
For AATACG, the binding signal (FEV) was 1.19 fold enrichment (6-mer frequency, TF over GST control), the binding signal (ETV5) was 1.27 fold enrichment (6-mer frequency, TF over GST control) and the binding signal (HSF1) was 1.26 fold enrichment (6-mer frequency, TF over GST control). For the same sequence, the binding signal (SPIC) was 1.17 fold enrichment (6-mer frequency, TF over GST control), the binding signal (ELF4) was 1.29 fold enrichment (6-mer frequency, TF over GST control) and the binding signal (ELK4) was 1.02 fold enrichment (6-mer frequency, TF over GST control). For the same sequence, the binding signal (ETV2) was 1.19 fold enrichment (6-mer frequency, TF over GST control), the binding signal (ELF3) was 1.24 fold enrichment (6-mer frequency, TF over GST control) and the binding signal (CRX) was 1.36 fold enrichment (6-mer frequency, TF over GST control). The binding signal (ETV1) was 1.28 fold enrichment (6-mer frequency, TF over GST control).
